Hits are enriched below; roughly 19% of the tested compounds scored in any of these assays.
IL1B secr inh = inflammasome signaling inhibition, IL-1 beta readout. activity change, % at 57.5 µM. THP-1 LPS/ATP IL-1B secretion, AlphaLISA, 16 h; stronger effect = lower value. hit rate 4.7% among 360,000; in the data active = activity change below about -50%; inconclusive = mostly about -30% to -49%; also: % is scaled to controls: 0 for no effect and ±100 for the full control effect
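THP-1 cells pretreated 1 hr with compounds (up to 57.5 uM final), then stimulated with LPS (250 ng/mL final) plus ATP (1.25 mM final); secreted IL-1B measured by AlphaLISA after 16 hr, decreased signal indicating inhibition.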
HepG2 tox = HepG2 cytotoxicity, counter-screen for TGF-b inhibitors; HepG2 CAGA-GFP viability, ATP luminescence, 18 h; Potency, µM (highest dose often 46.1 µM), for inactives: at the highest dose activity change, negative = cytotoxicity, actives largely listed as cytotoxic; hit rate 0.76% among 410,000; AID 588856; also: potency is read from the fitted curve at half-maximal effect
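HepG2 CAGA-GFP cells (1000/well, DMEM with 1% FBS) received compound, then TGF-beta at 500 pg/mL final, and were incubated 18 hours at 37 degrees C. Viability was read by CellTiter-Glo luminescence. Media-only wells were set as complete cell-killing and DMSO as no toxicity.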
TGFb SMAD3 inh = TGF-b pathway inhibition. Potency, µM (highest dose often 46.1 µM), for inactives: top-dose activity, negative = inhibition, usual class: inhibitors. hit rate 1.2% among 410,000. HepG2 CAGA-GFP TGF-b/SMAD3 reporter, GFP fluorescence, 18 h; TGF-beta stimulated, 500 pg/mL final; also: potency is read from the fitted curve at half-maximal effect; % is scaled to controls: 0 for no effect and ±100 for the full control effect; nearly all actives have a fitted effect of over 65% in size
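Using HEPG2 CAGA-GFP reporter cells at 1000 cells/well, we pinned test compounds, stimulated with recombinant TGF-beta (500 pg/mL final) and measured total well GFP after 18 h.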
DT40 TDP1 CPT = DT40-hTDP1 cell growth loss with CPT; Potency, µM (highest dose often 46.2 µM), for inactives: top-dose activity change, negative = growth inhibition, usual class: inhibitors; chicken DT40 Tdp1-/-;hTDP1 cells + 20 nM CPT, ATP luminescence, 48 h; hit rate 12% among 420,000; also: potency is read from the fitted curve at half-maximal effect; % is scaled to controls: 0 for no effect and ±100 for the full control effect; nearly all actives have a fitted effect of over 55% in size
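Cell growth measured by CellTiter-Glo luminescence after a minimum 48 h, 37 C compound exposure with 20 nM CPT in Tdp1-knockout DT40 cells stably expressing hTDP1, seeded 400/well; qHTS titration format.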
ASM inhibitor = inhibitors of human secretory acid sphingomyelinase | hit rate 0.006% among 340,000 | AID 504937 | placental ASM, HMU-PC fluorogenic substrate, 60 min | P17405 | Potency, µM (highest dose often 57.5 µM), for the others: top-dose activity change, negative = inhibition, most hits filed as inhibitors; also: potency is read from the fitted curve at half-maximal effect
Target sequence (P17405 47-631 limits assumed): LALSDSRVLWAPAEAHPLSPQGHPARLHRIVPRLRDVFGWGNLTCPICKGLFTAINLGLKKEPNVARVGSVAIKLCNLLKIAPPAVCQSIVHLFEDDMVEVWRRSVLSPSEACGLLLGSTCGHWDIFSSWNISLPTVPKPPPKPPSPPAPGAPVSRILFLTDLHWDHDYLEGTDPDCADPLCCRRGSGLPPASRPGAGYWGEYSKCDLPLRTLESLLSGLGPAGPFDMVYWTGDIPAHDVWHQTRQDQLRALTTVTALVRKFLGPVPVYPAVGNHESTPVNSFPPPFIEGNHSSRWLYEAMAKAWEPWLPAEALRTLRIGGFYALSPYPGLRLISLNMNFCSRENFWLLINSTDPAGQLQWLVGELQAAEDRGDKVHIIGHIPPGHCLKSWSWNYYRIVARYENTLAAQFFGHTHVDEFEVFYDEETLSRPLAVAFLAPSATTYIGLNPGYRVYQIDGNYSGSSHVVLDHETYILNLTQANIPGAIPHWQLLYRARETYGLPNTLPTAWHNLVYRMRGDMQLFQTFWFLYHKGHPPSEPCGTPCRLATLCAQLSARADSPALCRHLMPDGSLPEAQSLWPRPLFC
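qHTS format. ASM enzyme prepared from human placenta hydrolyses the fluorogenic substrate HMU-PC0 (9 uM final) over 60 min at 37 °C after a 10 min compound preincubation.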
DT40 TDP1 no CPT = qHTS for Inhibitors of human tyrosyl-DNA phosphodiesterase 1 (TDP1): qHTS in cells in absence of CPT | Potency, µM (titrated, usually from 46.2 µM), for the others: top-dose activity change, negative = growth inhibition, hits mostly inhibitors | hit rate 15% among 420,000 | DT40 Tdp1-/- hTDP1 cells, no CPT, ATP luminescence, 48 h; also: potency is read from the fitted curve at half-maximal effect; % is scaled to controls: 0 for no effect and ±100 for the full control effect; nearly all actives have a fitted effect of over 55% in size
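Cells were dispensed at 400 per well, compounds added by pin tool, plates incubated ≥48 hr at 37 °C, then CellTiter-Glo added for 30 min at room temperature before luminescence reading. Line: DT40 Tdp1-/- complemented with hTDP1; camptothecin omitted.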
Starred values were filed as active, the others as inactive; u = inconclusive; x = not tested or not shown. Unless noted, calls follow the shape of the dose curve; as a rule, active = well fitted curve in the direction sought with a large enough effect; inconclusive = small, poorly fitted or top-dose-only effect, or another doubt; inactive = no such curve, though single readings can be large; an effect the other way counts as inactive or inconclusive.

SMILES | IL1B secr inh | HepG2 tox | TGFb SMAD3 inh | DT40 TDP1 CPT | ASM inhibitor | DT40 TDP1 no CPT
Cc1ccc(C(=O)Nc2cccc(-c3nc(CNC(=O)C4(C)CC4)c(C)o3)c2)s1 | x | x | x | -9.4% | x | -6.0%
CC1Cc2ccccc2N1S(=O)(=O)c1cnc(Cl)c(Cl)c1 (configuration not stated) | u | -85.7% | u | 16.4µM* | -3.8% | 10.3µM*
O=C(CSc1nc2c(sc3ccccc32)c(=O)n1CCCN1CCCC1)NCc1ccccc1 | -99.6* | -6.3% | -3.8% | -61.6% | 38.6% | u
Cc1cc(C)c(CN2CCN(Cc3ccc(C)o3)C(CCO)C2)c(-n2cccn2)c1 (configuration not stated) | -7.3 | -5.3% | 6.1% | u | -0.5% | 23.1µM*
COc1ccc(C(=O)N(CCc2ccccc2)Cc2ccccc2)cc1S(=O)(=O)N1CCOCC1 | -11.8 | -2.8% | 0.0% | 23.1µM* | -3.0% | 16.4µM*
Cc1ccc(-n2nc3c(=O)n(CCCC(=O)NCCN4CCN(C)CC4)nc(C)c3c2C)cc1 | u | -2.4% | -1.9% | 2.8% | -5.1% | 25.8%
CN(C)CCN(C(=O)c1ccc(Br)s1)c1nc2cc3c(cc2s1)OCCO3 | 8.5 | 19.5% | -0.5% | 7.1% | -4.8% | -16.7%
COc1cc(C)ccc1OCCSc1nc(-c2cccc(C)c2)nc2cc(=O)[nH]n12 | x | -8.0% | -10.3% | 16.4µM* | x | 20.6µM*
COc1ccc(/C(O)=C2/C(=O)C(=O)N(CCCN3CCOCC3)C2c2ccc(C(C)C)cc2)cc1 (configuration not stated) | 0.0 | -0.5% | -0.2% | -11.6% | 0.8% | 3.9%
OCC1(Cc2ccccc2)CCCN(Cc2ccc(-c3ccco3)cc2)C1 (configuration not stated) | -84.0* | -18.3% | -8.8% | u | -1.1% | 23.1µM*
CC(=O)N(/N=C/c1ccc(C)cc1)c1nc(CCl)cs1 | -18.6 | -17.4% | -29.0% | 14.6µM* | 1.9% | u
COc1ccc(SCCN2CC[C@@H](C(C)(C)C)CCC2=O)cc1 | 20.4 | -18.9% | u | u | -1.7% | 15.8µM*
CCN(CC(=O)NCc1ccc(F)cc1)C(=O)CN1CCN(c2ccc(OC)cc2)CC1 | -11.8 | -35.6% | 2.3% | -5.0% | -2.9% | -22.6%
CCOc1ccc(CC(=O)Nc2c(C(=O)c3ccccc3)oc3ccc(OC)cc23)cc1OCC | x | -17.8% | -1.0% | -18.4% | x | -7.3%
COC1=C(C(=O)O)N2C(=O)[C@@H](NC(=O)[C@H](N)C3=CCC=CC3)[C@H]2SC1 | x | x | x | -19.3% | x | -20.1%
COc1cccc(-c2cnc3c(NC(C)=O)cc(-c4ccccc4OC)cn23)c1 | 0.0 | -24.4% | -23.1% | 18.4µM* | x | 16.4µM*
Cc1ccccc1CNC(=O)C1CCCN(c2cnccn2)C1 (configuration not stated) | 5.1 | 5.4% | 20.7% | 4.1% | 19.4% | -18.2%
C/C=C(\CS(=O)(=O)c1ccccc1)S(=O)(=O)c1ccccc1 | u | -31.7% | -11.5% | u | 2.0% | 29.1µM*
COc1ccccc1NC(=O)C1=C(C)Nc2nc(CCCO)nn2C1c1cccc(O)c1 (configuration not stated) | x | 3.6% | -8.4% | -1.6% | x | -15.8%
Cc1ccsc1CNCc1cc(Cl)ccc1O | -18.6 | -2.8% | 0.1% | -26.6% | -0.9% | -22.8%
Cc1c(OCC(=O)N2CCC(C(N)=O)CC2)ccc2c1oc(=O)c1ccccc12 | -17.6 | -1.8% | 8.5% | u | 17.9% | u
CC(=O)c1cccc(CN2CCCC(CCC(=O)NCc3ccc(C)o3)C2)c1 (configuration not stated) | 8.6 | -2.0% | -1.4% | u | 2.5% | u
COc1ccc(C)cc1NS(=O)(=O)c1ccc2c(c1)CCCN2C(C)=O | x | 7.8% | -8.8% | u | x | u
C#CCN(C[C@@H]1[C@@H](OC(=O)Nc2cccs2)[C@@H](OC(=O)Nc2cccs2)Cn2c(=O)ccc(=O)n21)S(=O)(=O)c1ccc(C)cc1 | -106.8* | 5.01µM* | 5.62µM* | 2.91µM* | x | 3.26µM*
Cc1nc2ccn(Cc3ccco3)c(=O)c2cc1C(=O)Nc1ccc(F)cc1 | x | -14.5% | u | u | x | u
SMILES | IL1B secr inh | HepG2 tox | TGFb SMAD3 inh | DT40 TDP1 CPT | ASM inhibitor | DT40 TDP1 no CPT
O=C(c1ccco1)N1CCN(C(=S)NC2CC3CCC2C3)CC1 (configuration not stated) | 44.7 | 0.7% | 10.0% | -26.5% | 0.6% | -16.4%
O=C(Nc1ccccc1)N1CC[C@@]2(CCCN(C(=O)c3cc(C(F)(F)F)cc(C(F)(F)F)c3)C2)C1 | x | x | x | -11.3% | x | u
Cc1c(NC(=S)NC(=O)c2cc3ccccc3o2)cccc1C(=O)O | 36.7 | -12.2% | -1.5% | 16.8% | -0.3% | 12.6%
CCOc1cc(/C=C2\C(=O)ON=C2c2ccccc2)ccc1OC | -94.0* | -57.0% | u | 23.1µM* | -1.0% | 18.4µM*
CCOC(=O)C1=C(C(=O)OCC)c2ccc(OC)c(OC)c2C1 | -2.6 | -29.5% | 11.5% | 2.1% | -2.1% | 18.4µM*
CN1CCN(C(=O)/C(=C/c2cn(S(=O)(=O)N(C)C)c3ccccc23)NC(=O)c2ccccc2F)CC1 | -27.4 | -10.9% | -1.9% | -25.3% | 1.4% | u
Cn1c(NCCc2ccccc2)cc(=O)n(C)c1=O | -10.6 | 8.6% | 11.4% | 0.0% | -2.0% | -15.8%
CCN(CC)CCCNC(=O)c1nn2c(C(F)(F)F)cc(-c3ccccc3)nc2c1Cl | u | -0.3% | -11.9% | u | -1.8% | u
COc1ccc(CCNC(=O)Cn2c(-c3ccc(F)cc3)cc(C(C)=O)c2C)cc1OC | x | -11.0% | 0.0% | 25.9µM* | x | 20.6µM*
COc1ccc(NC(=O)C[C@H]2C(=O)N(CCc3ccccc3)C[C@@H]2c2ccc(OC)cc2)cc1 | 1.7 | -25.8% | 6.4% | u | x | u
NC(=S)NN=Cc1ccc(-c2ccc(S(=O)(=O)Nc3ncccn3)cc2)o1 | 18.9 | -0.1% | -7.7% | -9.2% | 88.8% | u
CC1Cc2ccccc2N1C(=O)CNCCCN(C)C (configuration not stated) | 5.7 | 27.2% | 10.1% | 10.6% | -0.4% | -26.9%
COCCNC(=O)c1cccc(OC2CCN(Cc3ccc(C(C)C)cc3)CC2)c1 | -69.2* | -44.4% | -21.3% | u | -0.2% | u
CN(C)c1ccc(C(C(=O)NCc2ccccc2)N(Cc2ccco2)C(=O)c2snc(C(N)=O)c2N)cc1 (configuration not stated) | -72.0* | -10.2% | 18.3% | 14.6µM* | 6.5% | 8.2µM*
COc1ccc(CNC(=O)Nc2nc(C(N)Cc3ccc(C(F)(F)F)cc3)cs2)cc1 (configuration not stated) | u | -94.1% | 15.8µM* | u | x | 20.6µM*
